From PubChem BioAssay (NCATS)
Inconclusive results are not listed. Calls of active or inactive are those of the source. The call rests on the fitted dose curve; in most records, active means well fitted inhibition curve with a large enough effect; inconclusive means small, poorly fitted or top-dose-only effect; inactive means flat fitted curve, though single readings scatter.

Key:
Assay in all cases: qHTS profiling for inhibitors of Plasmodium falciparum proliferation (AID 504749); further: nearly all actives have a fitted effect of over 60% in size
Conditions in all cases: P. falciparum in erythrocytes, SYBR Green DNA, 72 h; series mostly up to 28.7 µM
CP266 = tested on: CP266
In short: (§1)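 SYBR Green fluorescence (ex 485 nm, em 535 nm) reports parasite DNA after 72 h compound exposure of infected red cells at 0.3% parasitemia, 2.5% hematocrit; signal normalized to 0.29 uM artemisinin and vehicle wells.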

CP268 = tested on: CP268
In short: as §1

CP269 = tested on: CP269
In short: as §1

CP286 = tested on: CP286
In short: as §1

CP291 = tested on: CP291
In short: as §1

CP297 = tested on: CP297
In short: as §1

CP305 = tested on: CP305
In short: as §1

CP315 = tested on: CP315
In short: as §1

CP325 = tested on: CP325
In short: as §1

CP329 = tested on: CP329
In short: as §1

CP335 = tested on: CP335
In short: as §1

DFO2036 = tested on: DFO2036
In short: as §1

DIV14 = tested on: DIV14
In short: as §1

DIV17 = tested on: DIV17
In short: as §1

DIV30 = tested on: DIV30
In short: as §1

Dd2 = tested on: Dd2
In short: as §1

ECU = tested on: ECU
In short: as §1

FAB9 = tested on: FAB9
In short: as §1

GB4 = tested on: GB4
In short: as §1

HB3 = tested on: HB3
In short: as §1

ICS = tested on: ICS
In short: as §1

JCK = tested on: JCK
In short: as §1

N140 = tested on: N140
In short: as §1

P93_24 = tested on: P93_24
In short: as §1

P94_40 = tested on: P94_40
In short: as §1

PAD = tested on: PAD
In short: as §1

PC15 = tested on: PC15
In short: as §1

PC26 = tested on: PC26
In short: as §1

PC49 = tested on: PC49
In short: as §1

SC27B = tested on: SC27B
In short: as §1

TAB109 = tested on: TAB109
In short: as §1

TAB113 = tested on: TAB113
In short: as §1

TAB165 = tested on: TAB165
In short: as §1

W2 = tested on: W2
In short: as §1

Measured: Potency

CC(=O)[C@H]1CC[C@H]2C3CC=C4C[C@@H](O)CC[C@]4(C)C3CC[C@]12C (some centres undefined)
inactive: all assays above
